# Experimental data taken from PubChem BioAssay AID463193 (University of Pittsburgh Molecular Library Screening Center, 2010).
# The whole screen tested about 190,000 compounds, of which about 1,900 (1%) were called active. The sample holds actives, similar compounds and a random draw of the others, so the mix is not that of the screen.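 The calls were made as follows: active = percentage of spot-positive cells more than 3 SD above its plate mean, without a fluorescence outlier flag or 80% toxicity; inconclusive = no clear call, values can overlap the other calls; inactive = the rest.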
# Test: GFP-LC3 puncta formation changes – imaging, high-content, MEF GFP-LC3, primary screen (AID 463193);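 as to % cells with GFP-LC3 spots: spot-positive cell cutoff set from DMSO-treated cells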;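 as to toxicity: cell loss after 18 h compound exposure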
# Conditions: autophagy, at 10 µM; % cells with GFP-LC3 spots: stronger effect = higher value; toxicity: measured here: cell loss, nuclei count
SMILES,% cells with GFP-LC3 spots,toxicity [%]
COC(=O)[C@@H]1CC[C@H](C)[C@@H](c2ccc(C)cc2)N1C(=O)c1ccc(/C=N/O[C@H](C)c2cn([C@@H]3COC[C@H]3O)nn2)cc1,9.78% (inactive),5.86
CCc1ccc(Oc2coc3cc(OC(=O)c4cc5ccccc5oc4=O)ccc3c2=O)cc1,1.87% (inactive),-5.27
CCn1c(=O)cc(OCC(=O)NCCCN2CCN(c3cccc(Cl)c3)CC2)c2ccccc21,14.4% (active),23.1
O=C(O)CCC(=O)Nc1nc2ccc([N+](=O)[O-])cc2s1,6.76% (inactive),11.6
COc1ccc(-c2[nH]ncc2CN(C)Cc2cccnc2)c(F)c1,3.28% (inactive),15.9
CC1CCN(C2=NC(=O)/C(=C/c3cn[nH]c3-c3ccccc3)S2)CC1,4.99% (inactive),5.05
COc1cccc(NC(=O)C(C)Oc2ccccc2)c1 (stereo unspecified),5.6% (inactive),4.79
Cc1cc(C(=O)N/N=C/c2cc([N+](=O)[O-])cc(C)c2O)n[nH]1,6.01% (inactive),8.83
CN(C)c1ccc(-n2cccc2/C=N/n2cnnc2)cc1,4.65% (inactive),-2.02
Cc1nn(CC(=O)Nc2ccc(N(C)C)cc2)c(C)c1[N+](=O)[O-],8.73% (inactive),-12.8
CCCOc1ccc(NC(=O)C2OC3OC(C)(C)OC3C3OC(C)(C)OC23)cc1 (stereo unspecified),19.1% (active),-25.3
COCCNc1nc2nonc2nc1N(C)Cc1ccc(C)cc1,1.24% (inactive),-31.9
Cc1ccccc1CN1C[C@@H]2C[C@@H](c3ccc4nsnc4c3)N3CCC[C@@]23C1=O,34.4% (active),24.5
Cc1cccc(-n2ncc3c(N4CCc5ccccc54)ncnc32)c1,1.09% (inactive),-9.01
Cc1ccc(S(=O)(=O)NCCN2CCOCC2)cc1C,1.8% (inactive),15.4
CCN1CCN(CC(=O)Nc2sc3c(c2C#N)CCC3)CC1,2.15% (inactive),4.77
CC(C)(C)CC(C)(C)NCC(O)COCCOc1ccc(Br)cc1 (stereo unspecified),10.9% (inactive),5.37
CCOc1cccc(OCCCOc2cccc3cccnc23)c1,3.63% (inactive),-4.48
NC(=S)N/N=C/c1ccc([N+](=O)[O-])cc1,8.24% (inactive),23.5
Cc1ccc(-n2c(C)cc(/C=N/Nc3ccc([N+](=O)[O-])cn3)c2C)c(C)c1,52% (active),-31.7
CCC1=C(C(=O)OC)C(c2cc(OC)ccc2OC)C(C#N)=C(N)O1 (stereo unspecified),2.22% (inactive),-10.7
NC(=O)c1ccc(CN2CCC(Cc3ccccc3)CC2)cc1,4.13% (inactive),31.8
CN(C)/N=C/c1cc(Cl)cc([N+](=O)[O-])c1O,9.47% (inactive),-11.7
C=CCN1C(=O)C(Cc2ccc(OCC)cc2)SC1=Nc1ccc(C(=O)O)cc1 (stereo unspecified),9.61% (inactive),-5.34
CCOc1ncccc1C(=O)N(C)CC(=O)Nc1ccc(F)cc1,5.93% (inactive),-12.3
Cc1ccc(Nc2ccccc2N)cc1,78% (active),27.6
OC(CNCC1CCCO1)Cn1c2ccc(Br)cc2c2cc(Br)ccc21 (stereo unspecified),7.36% (active),47

SMILES,% cells with GFP-LC3 spots,toxicity [%]
CS(=O)(=O)N(CC(=O)N/N=C/c1ccccn1)c1ccc(Oc2ccccc2)cc1,19.6% (inactive),9.84
CC1=CC(C)(C)Nc2ccc(OC(=O)CN3C(=O)C4CCCCC4C3=O)cc21 (stereo unspecified),8.28% (inactive),24.4
O=C(CN1C(=O)/C(=C/c2ccccc2F)Sc2ccccc21)NCc1cccnc1,0.409% (inactive),-0.091
COc1ccc(OC)c(NC(=O)Cn2c(=O)oc3ccccc32)c1,18.4% (active),3.57
C(=N\N1CCN(c2ccccn2)CC1)/C1=C(N2CCOCC2)C(=C/c2ccccc2)/CC1,21.9% (inactive),10.4
CSc1ccc(CCNC(=O)C2CCN(c3nnc(-n4cccc4)s3)CC2)cc1,4.67% (inactive),3.56
CCC1CCc2c(sc(NC(C)=O)c2C#N)C1 (stereo unspecified),6.62% (inactive),-8.42
O=C(Cc1c(F)cccc1Cl)Nc1ccc(-n2cnnn2)cc1,1.73% (inactive),5.48
CN(C)CCNC(=O)Cc1ccc([N+](=O)[O-])cc1,4.19% (inactive),2.43
CCCCN(CC(=O)NC(C)(C)C)C(=O)C(=O)Nc1ccc2c(c1)OCCO2,0.957% (inactive),5.19
CCOc1ccccc1N1CCN(C(=O)COc2ccc3c(C)cc(=O)oc3c2)CC1,3.98% (inactive),7.33
O=C(CSc1nc(-c2ccco2)cc(C(F)(F)F)n1)N1CCc2ccccc2C1,0.274% (inactive),-3.54
O=C(O)CC(Cc1ccccc1)C(=O)Nc1ccc([N+](=O)[O-])cc1 (stereo unspecified),1.42% (inactive),-2.46
O=C(NCCOc1ccccc1F)Nc1ccc(Br)cc1,8.91% (inactive),10.2
Cc1cc(C)cc(NC(=S)NCCCN2CCOCC2)c1,12.3% (inactive),-2.96
CCc1nc2ccccc2c(C(=O)NCc2ccc(OC)cc2)c1C,2.64% (inactive),-18.8
Fc1ccc2nc(-c3ccccc3)nc(SCc3nnc(-c4ccccc4)o3)c2c1,4.88% (inactive),16.1
CNS(=O)(=O)c1ccc(NC(=O)C2CC(=O)N(c3ccc(Cl)cc3)C2)cc1 (stereo unspecified),8.63% (inactive),-13.2
CCN1C(=O)/C(=C\N2CCOCC2)SC1=S,5.71% (inactive),-3.29
COc1ccc(NC(=O)COC(=O)c2ccncc2)c(OC)c1,4.41% (inactive),21.4
CCOc1ccc(/C=N/NC(N)=S)cc1,19.6% (active),21.8
Cc1cn(C)c(=O)n(C)c1=O,8.58% (inactive),10.3
CC1=NN(C(=O)CCCc2ccccc2)C(O)(C(F)(F)F)C1 (stereo unspecified),4.12% (active),3.92
CC(=O)c1cc(NC(=O)c2ccccc2)c(=O)oc1/C=C/N(C)C,2.32% (inactive),8.72
O=c1c2ccccc2nnn1CSc1nnnn1-c1ccccc1,7.02% (inactive),5.05
CC(C)NC(=O)NC(=O)CSc1nnc(-c2ccccc2F)n1N,4.07% (inactive),-3.54
